# Screening data from PubChem.
# The list is not random: actives were taken first. Their share in the collection is about 3.5%.
# MITF primary – human MITF inhibition, primary screen; O75030; AlphaScreen MITF homodimerization, bead proximity signal; inhibition, % at 2.6 µM; 0.91% of 650,000 active; AID 1259374; in the data active means inhibition above about 50%;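 further: 0% = vehicle wells with protein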
# GPR151 activ – human GPR151 activation; Q8TDV0; activation, % at 11.2 µM; PathHunter beta-arrestin GPR151 cells, luminescence; 1% of 650,000 active; AID 1508602; in the data active means activation above about 4.9%;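 further: 0% = median of compound wells and 100% = cells with positive control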
# Target sequence (Q8TDV0 whole entry, looked up): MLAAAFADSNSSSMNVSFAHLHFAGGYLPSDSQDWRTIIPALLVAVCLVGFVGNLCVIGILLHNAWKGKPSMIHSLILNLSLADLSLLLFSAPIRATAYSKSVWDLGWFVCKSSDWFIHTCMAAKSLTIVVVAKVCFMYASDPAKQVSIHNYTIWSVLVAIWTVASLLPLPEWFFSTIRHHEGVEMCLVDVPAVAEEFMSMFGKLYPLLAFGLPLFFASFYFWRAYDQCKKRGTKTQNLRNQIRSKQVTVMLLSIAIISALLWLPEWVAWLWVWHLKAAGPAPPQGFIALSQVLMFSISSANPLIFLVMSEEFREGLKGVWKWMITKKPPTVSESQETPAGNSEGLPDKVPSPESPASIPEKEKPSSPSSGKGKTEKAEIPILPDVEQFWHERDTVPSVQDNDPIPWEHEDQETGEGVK
# FBW7 act – human FBW7 E3 ligase activation, primary screen; AlphaScreen FBW7–phospho-cyclin E peptide binding, activator screen; normalized activity (activation), % at 26.1 µM; 0.13% of 650,000 active; in the data active means normalized activity above about 1.9%;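 further: purified mutant Fbw7 with reduced substrate affinity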
# TEAD-YAP block – TEAD-YAP interaction inhibition; HEK-TIYL cells, TEAD-Gal4/YAP UAS-luciferase luminescence; inhibition, % at 9.12 µM; 1.4% of 640,000 active; AID 1259422; in the data active means inhibition above about 32%;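 further: 0% = median of test compound wells and 100% = reference inhibitor wells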
# An asterisk follows results filed as active.
SMILES,MITF primary,GPR151 activ,FBW7 act,TEAD-YAP block
CN(C)C(=O)CSc1nc2ccccc2n1CC(=O)NC(C)(C)C,-4,1,0,-5
Cc1cc(OCC(=O)Nc2ccc(C(=O)OC3CCCCC3)cc2)ccc1Cl,18,2,0,84*
CC1(C)Cc2ccccc2-c2[nH][nH]c(=O)c21,16,-1,0,37*
Cc1ccc(S(=O)Cc2ccc(C(=O)N3CCN(c4ccccc4)CC3)o2)cc1 (stereo unspecified),2,0,0,50*
OCCNc1nc(Nc2ccc3ncccc3c2)nc2c1ncn2-c1ccsc1,10,1,0,35*
O=C(NCc1cccs1)C1CC12CCN(C(=O)Cc1ccc(-c3ccccc3)cc1)CC2 (stereo unspecified),12,1,0,8
O=C1NC(=O)N(c2ccc(F)cc2)C(=O)/C1=C\c1ccc(SCc2ccco2)o1,87*,1,-1,12
COc1cc(CNc2ccc(-c3cccc(C(C)=O)c3)cn2)cc(OC)c1OC,13,2,0,34*
C/C(=N\NC(=O)c1ccc(Br)o1)c1c(O)cc(C)oc1=O,-11,1,1,-42
O=C(Nc1nc2ccccc2[nH]1)c1ccccc1Cl,3,-11,0,83*
CCc1ccccc1-n1c(SCC(=O)Nc2nccs2)nnc1-c1cccnc1,6,0,0,57*
O=C(Nc1nc2ccccc2s1)c1ccc(C(=O)c2ccccc2)o1,-11,-2,0,36*
COC(=O)CSCC(=O)Nc1nc2ccccc2s1,-5,-4,0,-5
CN(C)c1ccc(C(=O)Nc2ccccc2Br)cc1,-2,-5,0,65*
CN(C)CCNc1nc(-c2ccc(C(C)(C)C)cc2)nc2ccccc12,9,-1,0,37*
COC(=O)CSC1=C(C#N)C(c2cccc(F)c2)CC(=O)N1 (stereo unspecified),20,1,0,46*
COc1cc(Nc2cc(C)nc(Nc3cccnc3)n2)cc(OC)c1OC,24,0,0,0
Cc1nc(C)n(-c2ccc(Nc3nccc(-c4cncc(N5CCOCC5)c4)n3)cc2)n1,16,2,0,31
Cc1ccc(-c2nc(CS(=O)CC(=O)NCC3CCCO3)c(C)o2)cc1 (stereo unspecified),3,0,1.9*,-3
COc1cc(NC(=O)c2cccc(-n3cc(Nc4nnnn4-c4ccccc4)cn3)c2)ccc1N1CCOCC1,2,-1,0,32*
CCN(CC)S(=O)(=O)c1cccc(C(=O)Oc2cccc(NC(=O)c3cccc(OC)c3)c2)c1,-2,-4,0,26
Cc1ccc(S(=O)(=O)N/N=C/c2sc3ccccc3c2O)cc1,22,-1,0,51*
CC1=C(C(=O)OCc2ccccc2)C(c2ccc(O)c([N+](=O)[O-])c2)C2=C(CC(c3ccccc3)CC2=O)N1 (stereo unspecified),15,0,0,44*
COC(=O)C1CCN(S(=O)(=O)c2c(C)n(C)c(=O)n(C)c2=O)CC1,14,0,0,-12
COCCN1C(=O)/C(=C/c2c(F)cccc2Cl)C(C(=O)OC)=C1C,4,1,0,-2
SMILES,MITF primary,GPR151 activ,FBW7 act,TEAD-YAP block
COc1ccc(-n2c(=S)[nH]c3cc(C(=O)Nc4ccc(F)cc4)ccc3c2=O)cc1OC,13,1,0,2
O=C(O[C@@H]1Cc2c(O)cc(O)cc2O[C@@H]1c1ccc(O)c(O)c1)c1cc(O)c(O)c(O)c1,83*,0,0,0
COC(=O)c1cccc(-n2c(C)cc(/C=C(\C#N)C(=O)Nc3ccc(OC)cc3)c2C)c1,-8,-1,0,53*
COC(=O)NC(C)CCc1ccccc1 (stereo unspecified),3,0,0,-1
O=C(CCl)N1CCN(c2ccc([N+](=O)[O-])cc2)CC1,7,0,0,34*
COc1ccc2nc(C)cc(Nc3ccc(Oc4ccc(Cl)cc4)c(Cl)c3)c2c1,0,0,0,44*
COc1ccc(Nc2nc(-c3c(C)nc4ncccn34)cs2)cc1,11,0,0,58*
COc1ccc(-c2nc(NCCCN3CCCC3=O)c3ncn(-c4ccsc4)c3n2)cc1,-18,-1,0,58*
CC(C)n1cnc2c(Nc3ccc4c(c3)OCO4)nc(Nc3cnccn3)nc21,-2,0,12*,-5
O=C(N=Nc1c(O)[nH]c(=O)[nH]c1=O)C1CC1(c1ccccc1)c1ccccc1 (stereo unspecified),8,1,1,9
CCN(CC)c1ccc(/C=C2/C(=O)NC(=S)N(Cc3ccco3)C2=O)cc1,75*,0,0,3
COc1cc(Nc2cc(C)nc(Nc3cccc(N(C)C)c3)n2)cc(OC)c1OC,-8,1,0,48*
Cc1ccc(S(=O)(=O)N2CCc3ccccc32)cc1[N+](=O)[O-],13,2,-1,56*
Brc1ccc(/C=N/n2cnnc2)cc1,18,0,0,11
Cc1ccc(N2C(=O)C3CC=CCC3C2=O)cc1C (stereo unspecified),-1,-1,0,-9
COc1ccc(-n2nnnc2SCC(=O)Nc2ccc(NC(C)=O)cc2)cc1OC,-1,2,0,7
CC1(c2csc(Nc3ccccc3Cl)n2)CCC(=O)O1 (stereo unspecified),11,-2,0,35*
Cc1cc(C)cc(-n2cnc3cc(C(=O)NCc4ccc5c(c4)OCO5)ccc32)c1,-16,-1,0,-3
Cc1cc(C)cc(N2C(=O)CS(=O)(=O)C2c2cccc(Br)c2)c1 (stereo unspecified),-2,0,0,8
CCOC(=O)CCC(=O)Nc1cccc2c(NC(=O)CCC(=O)OCC)cccc12,-27,2,0,-10
O=C(Cc1cccs1)Nc1nnc(SCC(=O)Nc2nc3ccccc3s2)s1,1,2,0,1
CCc1ccc(-c2cn3ccccc3n2)cc1,2,-6,0,69*
Cc1ccc(/C=C2/SC(=S)N(CO)C2=O)o1,85*,-1,-1,11
c1ccc2[nH]c(CNc3nc(Nc4cnccn4)nc4c3ncn4-c3ccsc3)nc2c1,-11,2,0,71*
O=C(Nc1ccc2c(c1)OCCO2)c1ccc2ccccc2c1,6,-7,0,87*
SMILES,MITF primary,GPR151 activ,FBW7 act,TEAD-YAP block
O=C(Cn1nc(-c2cccc(Cl)c2)ccc1=O)NCC1COCCO1 (stereo unspecified),0,2,0,-2
O=S(=O)(NCCc1cnc[nH]1)c1cccc2cccnc12,8,1,0,0
Cc1ccc(N/C(N)=N/c2nc(C)cc(N3CCCC3)n2)c(C)c1,4,1,0,34*
O=C(NCc1ccc(Cl)cc1)c1c(O)c2cccc3c2n(c1=O)CC3,-4,2,0,-4
O=C(NCCc1nc(-c2cccnc2)n[nH]1)c1cccc2ncccc12,-6,-1,1,-6
CC(C)(C)c1ccc(C2CC2C(=O)N/N=C\c2ccc[nH]2)cc1 (stereo unspecified),5,0,0,91*
COC(=O)c1c(NC(=O)CSc2nnc(N)s2)sc(C)c1C,-2,1,0,1
O=C(Nc1cc(-c2ccccc2Oc2ccccc2F)ccn1)C1CCOC1 (stereo unspecified),1,0,0,37*
CCOc1ccc(S(=O)(=O)Nc2cc(OC)ccc2OC)c2cccnc12,9,1,0,-6
